mTORC1 inh: Acumen qHTS Assay for Inhibitors of the mTORC1 Signaling Pathway in MEF (Tsc2-/-, p53-/-) Cells: Sytravon | hit rate 0.78% among 44,000 | Tsc2-/- p53-/- MEF, phospho-rpS6 immunofluorescence/PI, 24 h | Potency, µM (top dose mostly 38.3 µM), for the others: at the top dose activity change, negative = inhibition, hits mostly inhibitors | AID 493208, 2011;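 further: plate controls were DMSO for no effect and rapamycin for full effect; nearly all actives have a fitted effect of over 50% in size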
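Immunofluorescence of rpS6 phosphorylation in Tsc2-/-, p53-/- MEFs after 24 h compound exposure, normalized to propidium iodide signal. Activity is expressed as % positive cells, thresholded with 7.5 nM rapamycin.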
S16 viability: Cell viability qHTS assay in S16 Pmp22-F2sN cells. S16 Pmp22-F2sN Schwann cells viability, CellTiter-Glo, 24 h. Potency, µM (titrated, usually from 57.5 µM), without a hit: at the highest dose activity change, negative = cytotoxicity, actives largely listed as cytotoxic. hit rate 0.48% among 43,000; further: nearly all actives have a fitted effect of over 65% in size
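Luminescence from CellTiter-Glo, read by CCD camera after a 15 min room-temperature incubation, served as the viability signal. Reporter Schwann cells (S16 Pmp22-F2sN) had been treated with pin-transferred compounds for 24 h at 37C.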
p53null 39C tox: qHTS Screen for Compounds that Selectively Target Cancer Cells with p53 Mutations: Cytotoxicity of p53 Null Cells at the Nonpermissive Temperature. H1299 p53-null (neo) cells, 39C, ATPlite viability, 24 h. hit rate 0.97% among 55,000. Potency, µM (top dose mostly 46.1 µM), inactives show at the highest dose activity, negative = cell killing, usual class: cytotoxic. AID 904, 2007;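 further: 0% = DMSO only and -100% = full killing by 100 µM tamoxifen; nearly all actives have a fitted effect of over 50% in size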
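Following overnight plating at 37C (600 cells/well), H1299-neo or H1299-p53A138V cells are dosed up to 46 uM. Incubation lasts 24 hr at 39C before ATP detection.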
PMP22 txn: Cell-based coincidence reporter assay to measure PMP22 gene transcription in S16 Pmp22-F2sN cells - Primary screen; S16 Pmp22-F2sN Schwann cells (luciferase reporters placed in the Pmp22 gene), FLuc/NLuc coincidence luminescence, 24 h; Potency, µM (titrated, usually from 57.5 µM), for the others: at the highest dose activity change, negative = inhibition, hits mostly inhibitors; hit rate 2% among 43,000; active means clear falling dose curves in both reporters; inconclusive means both reporters move, but less clearly or upward; inactive means either reporter flat; the % is the NLuc reporter signal
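S16(c9) Schwann cells with FLuc/NLuc coincidence reporter in the Pmp22 3' UTR; compounds pin-transferred, 24 h at 37C. Dual-luciferase read: FLuc first, then NLuc after Stop&Glo, each 10 min at room temperature.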
p53null 32C tox: qHTS Screen for Compounds that Selectively Target Cancer Cells with p53 Mutations: Cytotoxicity of p53 Null Cells at the Permissive Temperature; H1299-neo p53 null cells, ATP luminescence, 24 h, 32C; Potency, µM (series often up to 46.1 µM), inactives show at the highest dose activity change, negative = cytotoxicity, hits mostly cytotoxic; hit rate 0.62% among 55,000;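 further: 0% = DMSO only and -100% = full killing by 100 µM tamoxifen; nearly all actives have a fitted effect of over 55% in size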
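H1299-neo (p53 null) cells, 600/well, treated 24 h at 32C with compound up to 46 uM; ATPlite luminescence viability, normalized to DMSO and 100 uM tamoxifen; AC50 by Hill fit.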
SKOV3 invasion: Primary qHTS assay for Inhibitors of ovarian cancer metastasis using an organotypic tumor microenvironment (TME) model. SKOV3ip1-GFP adhesion/invasion on 3D omental model, fluorescence. Potency, µM (doses to about 45.8 µM), for inactives: at the highest dose activity change, negative = inhibition, hits mostly inhibitors. hit rate 0.1% among 46,000. AID 1963576, 2024;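 further: plate controls were DMSO wells for no effect and tomatine positive control wells for full effect; nearly all actives have a fitted effect of over 65% in size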
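Primary human omental fibroblast/mesothelial 3D culture pre-formed 48 h. SKOV3ip1-GFP cells added with compounds (0.36-46 umol/L), incubated 2 h RT/16 h 37 C, fixed; GFP cells quantified at 488/509 nm.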
* = called active by the depositor; [ ] = dose if it differs, or a comment. In the library only some 3% were active in any assay of this set; here they are far more common. Unless noted, the call rests on the fitted dose curve; in most records, active means well fitted curve in the direction sought with a large enough effect; inconclusive means small, poorly fitted or top-dose-only effect, or another doubt; inactive means no such curve, though single readings can be large; an effect the other way counts as inactive or inconclusive. Unless noted, on the % scale 0 is the no-effect control and ±100 the full control effect; potency means the concentration at half of the fitted maximal effect.

Cc1cccc(-c2nn(C(=S)Nc3ccccc3)cc2-c2ccnc3ccccc23)n1 was read as SKOV3 invasion 10%.
Screening CCN1CCN(c2cc(C)c3cc(NC(=O)/C=C/c4cccc(Cl)c4)ccc3n2)CC1 returned mTORC1 inh inconclusive, S16 viability inconclusive, p53null 39C tox 16µM*, PMP22 txn inconclusive, p53null 32C tox inconclusive and SKOV3 invasion inconclusive.
`Nc1ccc(C(=O)Nc2cccc(-c3nc(N4CCOCC4)c4oc5ncccc5c4n3)c2)cn1` gave SKOV3 invasion 3%.
Screening COc1cc2c(N3CCN(C(=O)Nc4ccc(OC(C)C)cc4)CC3)ncnc2cc1OCCCN1CCCCC1 returned SKOV3 invasion -10%.
For COc1ccccc1CCNC(=O)C1CCN(c2nc3ccccc3nc2C(F)(F)F)CC1 the results were mTORC1 inh 4%, S16 viability inconclusive, p53null 39C tox -18%, PMP22 txn -17%, p53null 32C tox -1% and SKOV3 invasion inactive.
`CCOc1ccc(CNC(=O)c2ccc(NC(=O)N3CCCCc4ccccc43)cc2)cc1` gave mTORC1 inh 1%, S16 viability inconclusive, p53null 39C tox 27%, PMP22 txn -21%, p53null 32C tox 9% and SKOV3 invasion 4%.
`CN1CCC(CNc2ccc3ncc(-c4cccc(OC(F)(F)F)c4)n3n2)CC1` gave SKOV3 invasion -9%.
For CC(=O)c1ccc(S(=O)(=O)Nc2cccc(-c3ccc(N4CCCCC4)nn3)c2)cc1 the results were mTORC1 inh 3%, p53null 39C tox 7.9µM*, p53null 32C tox 10µM* and SKOV3 invasion 8%.
`Cc1ccccc1Cn1c(CN2CCC(C(=O)NCCN(C)C)CC2)cc2ccccc21` gave mTORC1 inh 7.4µM*, S16 viability inconclusive, p53null 39C tox 3%, PMP22 txn inconclusive, p53null 32C tox -6% and SKOV3 invasion inconclusive.
C[C@@H]1[C@H](C)CC[C@]2(C(=O)O)CC[C@]3(C)C(=CC[C@@H]4[C@@]5(C)CC[C@H](O)C(C)(C)[C@H]5CC[C@]43C)[C@@H]12 was read as SKOV3 invasion 4%[92.2 µM].
C[C@@H](NCc1cc2ccccc2[nH]1)c1cccc2ccccc12 was read as SKOV3 invasion -24%.
For COc1ccc(C(=O)Nc2cc(OC)nc(OC)n2)cc1 the results were p53null 39C tox 13µM* and p53null 32C tox 11µM*.
`CCN(CC)c1cc(C)c2cc(NC(=O)/C=C/c3cc(OC)c(OC)c(OC)c3)ccc2n1` gave mTORC1 inh 18µM*, S16 viability inconclusive, p53null 39C tox 22µM*, PMP22 txn inconclusive, p53null 32C tox inconclusive and SKOV3 invasion inconclusive.
CCCCn1c(=N)c(C(=O)NC2CCCCC2)cc2c(=O)n3cccc(C)c3nc21 was read as mTORC1 inh -6%, S16 viability 25%, p53null 39C tox -3%, PMP22 txn -3%, p53null 32C tox -2% and SKOV3 invasion 24%.
